# According to PubChem BioAssay AID1345085 (National Center for Advancing Translational Sciences (NCATS), 2018):
# Records with an inconclusive call do not appear. A number with no mark means an inactive call. Active and inactive are the calls of the source. The call rests on the fitted dose curve; in most records, active means well fitted cell-killing curve with a large enough effect; inconclusive means small, poorly fitted or top-dose-only effect, or effect the other way; inactive means no such curve, though single readings can be large or run the other way.
# Test system: JEG-3
# Test: Confirmatory qHTS for gynecologic anti-cancer compounds from libraries of approved drugs and bioactive compounds; further: nearly all actives have a fitted effect of over 55% in size
# Details: gynecologic cancer cell panel viability, ATPlite luminescence, 48 h; series mostly up to 57.6 µM; activity change, negative = viability loss: at the top concentration
# In short: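 Cells (1,000/well) plated 16 h, then exposed 48 h at 37 °C to 11 concentrations (1:3) from 57.5 uM to 0.977 nM. Viability by ATPlite luminescence after 15 min; IC50 derived, with HEK 293T used for selectivity index.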
# On the % scale 0 is the no-effect control and ±100 the full control effect; potency means the concentration at half of the fitted maximal effect.
Structure (SMILES),Potency,"activity change, negative = viability loss"
CN1CCN(Cc2ccc(NC(=O)Nc3ccc(Oc4cc(NC(=O)C5CC5)ncn4)cc3)cc2C(F)(F)F)CC1,0.243 µM (active),
COc1ccc2cc3[n+](cc2c1OC)CCc1cc2c(cc1-3)OCO2,3.85 µM (active),
O=C(c1ccc(/C=C/c2n[nH]c3ccccc23)cc1)N1CCNCC1,24.3 µM (active),
COc1ccc(-c2nc3ccc(C4=NNC(=O)CC4C)cc3[nH]2)cc1 (stereo not drawn),21.7 µM (active),
CC(C)CC(=O)Nc1n[nH]c2c1CN(C(=O)C1CCN(C)CC1)C2(C)C,1.09 µM (active),
CC(C)C[C@H](NC(=O)[C@@H](NC(=O)c1cccc(-c2ccccc2)n1)[C@@H](C)O)B(O)O,1.53 µM (active),
CCN1CCN(Cc2ccc(Nc3ncc(F)c(-c4cc(F)c5nc(C)n(C(C)C)c5c4)n3)nc2)CC1,9.68 µM (active),
CCC1C(=O)N(C)c2cnc(Nc3ccc(C(=O)NC4CCN(C)CC4)cc3OC)nc2N1C1CCCC1 (stereo not drawn),0.0153 µM (active),
CC(C)C[C@H](NC(=O)[C@H](Cc1ccccc1)NC(=O)c1cnccn1)B(O)O,0.217 µM (active),
C=CC(=O)Nc1cc2c(Nc3ccc(F)c(Cl)c3)ncnc2cc1OCCCN1CCOCC1,27.3 µM (active),
CC[C@@]1(O)C(=O)OCc2c1cc1n(c2=O)Cc2c-1nc1ccccc1c2/C=N/OC(C)(C)C,0.0217 µM (active),
Cn1cnc2c(F)c(Nc3ccc(Br)cc3F)c(C(=O)NOCCO)cc21,,-1.43%
CC(C)(C)C(=O)OCOP(=O)(COCCn1cnc2c(N)ncnc21)OCOC(=O)C(C)(C)C,2.43 µM (active),
